Shown are actives, neighbours in structure and some others; about 3.3% of the full set was active somewhere.
BoNT-A LC inh2 – inhibitors of Botulinum neurotoxin A light chain protease. multiplex microsphere protease substrate cleavage, flow cytometry. inhibition, % at 10 µM. hit rate 0.17% among 360,000. AID 588499; also: plate controls were buffer without enzyme for full effect and enzyme alone for no effect
Bead autofluor – counter-screen for toxin protease inhibitors: compound fluorescence; compound autofluorescence counterscreen, microsphere flow cytometry; hits give high values; fluorescence intensity (no concentration beside the values); hit rate 3.1% among 360,000; AID 624483; in the data active = fluorescence intensity above about 16000; inconclusive = no clear call, values can overlap the other calls
BoNT-F LC inh – inhibitors of Botulinum neurotoxin F light chain protease | Multiplex microsphere protease cleavage assay, flow cytometry | inhibition, % at 10 µM | hit rate 0.22% among 360,000 | AID 588497; in the data active = inhibition above about 35%, passing the limit was not always enough; inconclusive = no clear call, values can overlap the other calls; also: plate controls were buffer without enzyme for full effect and enzyme alone for no effect
MazEF act – MazEF (E. coli) toxin RNase activation; P0AE70; FAM/BHQ RNA-DNA oligo cleavage fluorescence, 5 h; activation, % at 20 µM; hit rate 0.32% among 350,000; AID 504720; in the data active = activation above about 50%
Target sequence (P0AE70 whole entry, looked up): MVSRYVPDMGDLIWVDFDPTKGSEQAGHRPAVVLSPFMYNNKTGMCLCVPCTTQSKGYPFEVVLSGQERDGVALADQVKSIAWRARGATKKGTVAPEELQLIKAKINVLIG
Anthrax LF prot – anthrax lethal factor protease inhibition | multiplex microsphere protease cleavage assay, LF | inhibition, % at 10 µM | hit rate 0.12% among 360,000; also: plate controls were buffer without enzyme for full effect and enzyme alone for no effect
PriA SSB inh – blocks PriA binding to SSB C-terminal tail | AlphaScreen SSBct-PriA binding, biotinylated peptide | hit rate 0.6% among 430,000 | inhibition, % at 33 µM; in the data active = inhibition mostly above about 37%, no sharp cut-off; inactive = mostly below about 20%;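 also: plate controls were negative control peptide for no effect and reference peptide for full effect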
Active calls of the source: *; ? = inconclusive; . = not tested or not shown; ! = not active in a repeat. Rule as the data show it, unless noted: active = inhibition above about 30%; inconclusive = no clear call, values can overlap the other calls; inactive = below that.

SMILES	BoNT-A LC inh2	Bead autofluor	BoNT-F LC inh	MazEF act	Anthrax LF prot	PriA SSB inh
COC(=O)c1ccc(NC(=O)Cn2nc(-c3cccs3)n(C3CC3)c2=O)cc1	.	.	.	.	.	-4
Cc1ccc2cc(-c3noc(C(C)(C)C)n3)c(=O)[nH]c2c1	2	22460*	3	-3	2	4
CC(C)(C)c1cc(C(=S)N2CCN(CCO)CC2)cc(C(C)(C)C)c1O	1	23211*	0	1	-4	9
O=c1oc(-c2ccccc2)nc2sc3c(c12)CCCC3	-2	6943	-12	3	-5	-6
Cc1c(C(=O)C(=O)Nc2ccc(OC(F)(F)F)cc2)c2ccccc2n1C	.	.	.	.	.	-7
COc1ccc(S(=O)(=O)NCc2ccc(C(=O)O)cc2)cc1	0	20146*	1	3	0	3
COC(=O)c1ccc(CS(=O)(=O)c2ccc(C)cc2)cc1	?	21233*	5	3	-4	-11
Cc1cc(NC(=O)COC(=O)CSCc2ccc(Cl)c(Cl)c2)no1	?	22915*	4	3	0	-7
CCOC(=O)c1c(C)c(C(=O)Nc2ccc3c(c2)OCCO3)c(C)n1C	?	23007*	-12	-6	1	1
COc1ccc(CC(=O)NNC2=Nc3cccc4cccc2c34)cc1	-2	3615	?	6	-10	-21
CCC(Sc1nc2cc3c(cc2c(=O)n1Cc1ccco1)OCO3)C(=O)Nc1ccccc1OC (centres undefined)	?	23027*	-1	-68	-1	1
CSc1ccc2nc(Nc3ccc(F)cc3F)sc2c1	.	.	.	.	.	-10
CCOC(=O)CSc1nc2c(c(=O)[nH]c(=O)n2C)n1C/C=C(/C)Cl	?	24116*	0	-14	-3	-17
CSc1ccc(CC(=O)N2CC(=O)Nc3ccccc32)cc1	.	.	.	.	.	-16
O=C(NCCOc1ccc(F)cc1)c1csc(-c2cc3ccccc3[nH]2)n1	.	.	.	.	.	5
CN(C)c1ccc(OC2CCN(C(=O)Nc3cccs3)C2)nn1 (centres undefined)	.	.	.	.	.	-10
COCc1nnc(NC(=O)c2ccc(S(=O)(=O)N3CCOCC3)cc2)o1	0	5720	-5	2	1	-12
COC(=O)c1ccc2c(=O)n(CCCC(=O)N3CCN(c4ccccc4F)CC3)c(=S)[nH]c2c1	.	.	.	.	.	22
CCOC(=O)CSc1nnc2c3ccccc3n(CC)c2n1	-2	4353	?	4	9	-3
COc1ccccc1Oc1ccccc1C(=O)O	1	16152*	0	0	1	-15
COc1ccc(NC(=O)c2ccc(-c3ccc(-c4noc(C)n4)cc3C)cc2)cc1N1CCN(C)CC1	-1	5917	-20	-12	-8	39*
O=S(=O)(c1ccccc1OC(F)(F)F)N(Cc1ccsc1)Cc1ccco1	.	.	.	.	.	-16
O=C1/C(=C/c2ccccc2I)N=C2CCCCCN12	.	.	.	.	.	-20
CN1CCN(c2oc(-c3ccccc3)nc2S(=O)(=O)c2ccc(Br)cc2)CC1	-4	5870	-9	6	-2	39*
CCOC(=O)Cn1c(=O)sc2ccccc21	1	23284*	1	6	0	-11
SMILES	BoNT-A LC inh2	Bead autofluor	BoNT-F LC inh	MazEF act	Anthrax LF prot	PriA SSB inh
O=C(NCc1cnn2c1CCCC2)c1cc(-c2cccnc2)on1	.	.	.	.	.	-10
O=C(Cc1c(C(=O)O)[nH]c2ccccc12)Nc1ccc2c(c1)OCO2	0	16805*	-4	-2	-3	-6
CCc1ccc(CN(C)CCc2ccccn2)cc1	?	16273*	-1	2	-4	-32
CCCSc1cc(=O)n(-c2ccccc2)nc1C(=O)OCC	0	22530*	-2	3	3	-16
COc1cc(C(=O)N2CCCC(c3nc(-c4cccs4)no3)C2)cc(OC)c1OC (centres undefined)	-5	17019*	-4	-2	-9	4
O=C(CSc1nnc2ccc3ccccc3n12)Nc1nsc(-c2ccccc2)n1	.	.	.	.	.	-11
CCCCC(O)(CCN1CCOCC1)c1ccc(Cl)cc1 (centres undefined)	3	21851*	3	2	-8	-8
N#CC1(C#N)C(C(N)=O)C1c1ccccc1 (centres undefined)	0	2573	0	0	1	-7
Cc1cc(Nc2ccccc2)nc(-c2ccccc2O)n1	-1	4866	-11	3	2	-25
N#Cc1ccc(C(=O)NCC2CCN(C3CCCC3)CC2)cc1	.	.	.	.	.	-9
CCOC(=O)NCC(O)(c1ccccc1)C1CC1 (centres undefined)	.	.	.	.	.	2
Cc1ccc(C(C)NC(=O)c2cccnc2)cc1 (centres undefined)	0	5225	4	-2	5	-8
COc1ccccc1CCn1c2c(c(=S)[nH]c1=O)CCC2	.	.	.	.	.	-17
CCc1nc2sc3c(c2c(=O)o1)CCCC3	.	.	.	-2	.	69*
CCCCCCCCn1c(NS(=O)(=O)c2ccc(Cl)cc2)c(S(=O)(=O)c2ccc(C)cc2)c2nc3ccccc3nc21	.	.	.	.	.	52
Cc1ccc(OCCSc2nnc(-c3ccncc3)n2C)cc1	0	22301*	-7	19	3	0
Cn1nc(C(F)(F)F)c(C(=O)Nc2ccc(F)cc2F)c1Sc1ccc(Cl)cc1	0	5044	-1	-1	1	-36
O=C1/C(=C\c2cccs2)SC(=S)N1CCS(=O)(=O)O	.	.	.	.	.	-3
O=C(Cc1ccccc1Cl)NCCCn1ncccc1=O	.	.	.	.	.	-21
Cc1ccc(C(=O)C(OC(=O)CNS(=O)(=O)c2ccccc2)c2ccccc2)cc1 (centres undefined)	?	19423*	2	-1	-2	-8
CCOC(=O)c1cc(CC)sc1NC(=O)COC	2	18881*	2	-7	0	-9
COCCn1c(=S)[nH]c2cc(C(=O)NCCCN3CCOCC3)ccc2c1=O	-2	22856*	-2	-5	0	-1
Cc1ccc(CS(=O)(=O)CCC(=O)NCCN(C)Cc2ccccc2)cc1	0	23874*	-1	3	-1	-15
CC(C)S(=O)(=O)c1ccc(CC(=O)N2CCC(CSCc3ccco3)CC2)cc1	.	.	.	.	.	1
CCN1/C(=C/C=C/C=C/C=C/c2sc3ccccc3[n+]2CC)Sc2ccccc21	8	1654	-250	-25	-75	.
SMILES	BoNT-A LC inh2	Bead autofluor	BoNT-F LC inh	MazEF act	Anthrax LF prot	PriA SSB inh
Fc1ccc(Nc2nc(NCCCn3ccnc3)nc3nc[nH]c23)cc1	.	.	.	.	.	29*
Cc1ccnc(NS(=O)(=O)c2ccc(NC(=O)c3coc(NC(=O)C4CC4)n3)cc2)n1	.	.	.	.	.	-7
CCCN1CCCc2cc(CCNC(=O)C(=O)Nc3ccon3)ccc21	.	.	.	.	.	56*
NC(=O)N/N=C\c1ccccc1OC(=O)c1cc2ccccc2oc1=O	.	.	.	.	.	-8
Cc1ccc(S(=O)(=O)/N=C(\Sc2ccccc2)c2ccccc2)cc1	-2	24784*	-6	-14	0	.
O=C(O)C1(Cc2nc3ccccc3[nH]2)CCCC1	-2	2927	10	-12	2	-3
Cc1cc(C)n(CC(O)COCc2ccco2)n1 (centres undefined)	?	23131*	-2	2	-2	-10
CC(C)c1ccc(C(=O)Nc2ccc(S(=O)(=O)NC3=NCCCCC3)cc2)cc1	0	3882	-7	-6	0	.
COc1ccc(OC)c(COCC(O)Cn2cnc3ccccc32)c1 (centres undefined)	.	.	.	.	.	12
CCCC(=O)Nc1ccc(S(=O)(=O)NCCOc2ccc(F)cc2)cc1	.	.	.	.	.	-8

Assay outcomes: PubChem, several laboratories
